# Measured values published in PubChem BioAssay (NCATS).
# A number with no mark means an inactive call. Results filed as inconclusive are left out. A call without a number means that no potency is given here. Calls of active or inactive are those of the source. Unless noted, calls follow the shape of the dose curve; as a rule, active = well fitted curve in the direction sought with a large enough effect; inconclusive = small, poorly fitted or top-dose-only effect, or another doubt; inactive = no such curve, though single readings can be large; an effect the other way counts as inactive or inconclusive.
# Assays:
# [1] = AP1 Signaling Pathway (AID 357; active = well fitted curve in either direction with a large enough effect, not every such curve was filed as active;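 also: ME-180 reporter cells stimulated with EGF at its EC50 level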); settings: ME-180 AP-1-bla reporter, EGF-induced, beta-lactamase ratio, 5 h; at 17.2 µM (top of the series) unless noted
# How it was run: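 A ratiometric CCF4 readout (405 nm excitation; 460 and 530 nm emission) quantified AP-1-driven beta-lactamase in ME-180 cells after 5 h with compound and EC50 EGF; AC50 values were derived for activators and inhibitors.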
# [2] = Stat Signaling Pathway (AID 446; active = well fitted curve in either direction with a large enough effect, not every such curve was filed as active;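 also: ME-180 cervical cancer cells given 40 pM IL-6 alongside compound; SIE-controlled beta-lactamase reporter measured as 460/530 nm FRET emission ratio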)
# How it was run: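 Reporter line: ME-180 cervical carcinoma, SIE-beta-lactamase. Treatment: compound with 40 pM IL-6, 5 hrs, 37 C, in low-serum OPTI-MEM with 10 mM HEPES pH 7.3. Detection: 460/530 nm fluorescence.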
# [3] = biological target: Glucocorticoid receptor (Homo sapiens) (UniProt P04150); assay: GR-GFP Redistribution (AID 450;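 active = compounds whose dose series gives a full or clear partial fitted curve of increased nuclear translocation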; also: potency is read from the fitted curve at half-maximal effect); settings: U2OS GR-GFP nuclear translocation, laser cytometry, 2 h
# [4] = biological target: Cytochrome P450 1A2 (Homo sapiens) (UniProt P05177); assay: p450-cyp1a2 (AID 410; calls by dose curve; also: potency is read from the fitted curve at half-maximal effect)
# How it was run: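 20nM CYP1A2 with 100uM Luciferin-ME (at Km) in 100mM KPO4; compound preincubated 10 min, NADPH regeneration added, 60 min at room temperature. Luciferin quantified by luminescence after detection reagent; normalized to 57 uM furafylline.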
# [5] = biological target: Glucocorticoid receptor (Homo sapiens) (UniProt P04150); assay: GR-EFC Redistribution (AID 451; calls by dose curve; also: potency is read from the fitted curve at half-maximal effect); settings: CHO-K1 GR-EFC translocation, beta-gal luminescence, 2 h
# How it was run: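 CHO-K1 cells expressing nuclear EA and GR-ED fragments of b-gal; compounds titrated up to 46 uM final, 2 h at 37 C. GR nuclear translocation read as complemented b-gal luminescence after 1 h RT detection.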
# [6] = biological target: Mitogen-activated protein kinase 10 (Mus musculus) (UniProt Q61831); assay: JNK3 AlphaScreen Assay (AID 530; active = well fitted curve in either direction with a large enough effect, not every such curve was filed as active;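 also: kinase came from lysate of stimulated human HepG2 cells; signal reports phosphorylation of biotinylated GST-cJun 1-79 at Ser73 with 10 µM ATP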)
# How it was run: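 Pre-activated (IL-1β/TNFα) JNK3 in HepG2 lysates phosphorylates biotin-GST-cJun(1-79), 10 uM ATP; anti-phospho-cJun(Ser73) AlphaScreen read at room temperature, pH 7.6 Tris buffer. Compounds pre-incubated 15 min as titrations.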
# [7] = biological target: 3',5'-cyclic-AMP phosphodiesterase 4B (Homo sapiens) (UniProt Q07343); assay: qHTS Assay for Inhibitors of PDE-IV (AID 607; active = well fitted activation curve with a large enough effect in the main read-out, with a control signal flat, not every such curve was filed as active)
# How it was run: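 Cell-based read-out of cAMP via a modified cyclic nucleotide-gated channel and membrane potential dye (535/590 nm) in HEK293 cells expressing PDE4 endogenously. Compounds tested up to 22.9 uM final; 100 uM RO 20-1724 reference.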
# [8] = biological target: Cytochrome P450 2C9 (Homo sapiens) (UniProt P11712); assay: qHTS Assay for Inhibitors and Substrates of Cytochrome P450 2C9 (AID 883); also: nearly all actives have a fitted effect of over 60% in size
# How it was run: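 10nM CYP2C9 + 100uM Luciferin-H (=KM), 25mM KPO4; cpd 10 min 37C; NADPH regen, 60 min 37C; stop/detect with P450 Glo-Buffer 20 min; luminescence. Norm. to 57uM sulphaphenazole as full inhibition.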
# [9] = biological target: Cytochrome P450 2D6 (Homo sapiens) (UniProt P10635); assay: qHTS Assay for Inhibitors and Substrates of Cytochrome P450 2D6 (AID 891);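 also: luciferin methyl ether substrate demethylated by CYP2D6 with NADPH regeneration; nearly all actives have a fitted effect of over 60% in size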
# How it was run: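 Human CYP2D6 (5 nM) with 30 uM Luciferin-ME EGE (at Km) in 100 mM KPO4, compound preincubated 10 min, then NADPH regeneration system for 60 min at room temperature. Luciferin read by luminescence; normalized to 1.43 uM quinidine.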
# [10] = biological target: Cytochrome P450 2C19 (Homo sapiens) (UniProt P33261); assay: qHTS Assay for Inhibitors and Substrates of Cytochrome P450 2C19 (AID 899); also: nearly all actives have a fitted effect of over 60% in size
# How it was run: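 Luminescent read-out of luciferin formed from Luciferin-H EGE (10uM, equal to KM). Enzyme 5nM in 50mM KPO4; compound added, 10 min at 37C, then NADPH regenerating system for 60 min at 37C. Full inhibition defined by 57uM ketoconazole.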
# [11] = biological target: Tumor susceptibility gene 101 protein (Homo sapiens) (UniProt Q99816); assay: qHTS Assay for Iinhibitors of HIV-1 Budding by Blocking the Interaction of PTAP/TSG101: Hit Validation (AID 651600); also: nearly all actives have a fitted effect of over 70% in size
# How it was run: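 Fluorescence polarization binding assay: Tsg101 binding domain (10 uM final) pre-dispensed with compounds, then FITC-labeled PTAP-motif peptide (50 nM final) added; 20 min at r.t. in HEPES pH 7.5 buffer with NaCl, Tween 20, EDTA, TCEP.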
# [12] = biological target: Guanine nucleotide-binding protein G(i) subunit alpha-1 (Homo sapiens) (UniProt P63096); assay: qHTS Assay for Inhibitors of RGS12 GoLoco Motif Activity (Green Fluorophore) (AID 879);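 also: negative values mean loss of peptide binding seen as reduced polarization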
# How it was run: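 Fluorescence polarization assay: 50 nM Gαi1 with 10 nM FITC-labeled RGS12 GoLoco peptide in 10 mM Tris pH 7.5, 150 mM NaCl, 0.1 mM GDP, 0.05% NP40, 10 min at room temperature with compound.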
# [13] = biological target: Cytochrome P450 3A4 (Homo sapiens) (UniProt P08684); assay: qHTS Assay for Activators of Cytochrome P450 3A4 (AID 885); also: nearly all actives have a fitted effect of over 65% in size
# How it was run: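 Signal was normalized against complete inhibition by 57 uM ketoconazole. The reaction used 20nM CYP3A4 with 25uM Luciferin-PPXE, 10-min compound preincubation and a 60-min NADPH-supported step at RT.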
# [14] = biological target: Muscarinic acetylcholine receptor M1 (Rattus norvegicus) (UniProt P08482); assay: qHTS Assay for Antagonists of Acetylcholine Muscarinic M1 Receptor: Kinetic Measurement of Intracellular Calcium Response (AID 943); also: potency is read from the fitted curve at half-maximal effect; nearly all actives have a fitted effect of over 75% in size
# How it was run: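 CHO cells expressing rat M1 receptor, Fluo-4 loaded, preincubated 10 min with compound, then stimulated with EC80 carbachol (100 nM final). Kinetic calcium fluorescence over 4 min; response taken as peak over basal signal.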
# [15] = biological target: Muscarinic acetylcholine receptor M1 (Rattus norvegicus) (UniProt P08482); assay: qHTS Assay for Antagonists of Acetylcholine Muscarinic M1 Receptor: Measurement of IP-One Response (AID 944); also: potency is read from the fitted curve at half-maximal effect; nearly all actives have a fitted effect of over 75% in size
# How it was run: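 CHO cells stably expressing rat M1, pretreated 10 min with compound, then stimulated 30 min with carbachol at EC80 (200 nM) in LiCl-containing buffer pH 7.4; IP1 accumulation read by HTRF competition (665/620 nm).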
# [16] = biological target: Pyruvate kinase (Leishmania mexicana) (UniProt Q27686); assay: qHTS Validation Assay for Inhibitors of Leishmania Mexicana Pyruvate Kinase (AID 945)
# How it was run: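 Substrate mix (0.5 mM PEP, 0.1 mM ADP, 7 mM MgCl2, 50 mM KCl, pH 7.2 imidazole) received compound by pin tool, then 0.2 nM LmPYK E451W. After 1 h at room temperature, PKLight was added and luminescence measured.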
# [17] = biological target: Pyruvate kinase PKM (Homo sapiens) (UniProt P14618); assay: qHTS Assay for Activators of Human Muscle Pyruvate Kinase (AID 954; active = well fitted curve in the direction sought with a large enough effect, not every such curve was filed as active)
# How it was run: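 Human PKM2 activity is measured as ATP generation, detected by luciferase-coupled luminescence. The enzyme (0.1 nM) acts on 0.5 mM PEP and 0.1 mM ADP for 1 h at ambient temperature; data are normalized to uninhibited and full-inhibition wells.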
# [18] = biological target: Alpha-galactosidase (Coffea arabica) (UniProt Q42656); assay: Counterscreen for Glucocerebrosidase Inhibitors: qHTS Assay for Coffee Bean alpha-Galactosidase at pH 4.5 (AID 957)
# How it was run: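 Coffee bean enzyme (2 nM) with 80 uM 4-methylumbelliferyl alpha-D-galactopyranoside in 50 mM citric acid, 0.005% Tween-20, pH 4.5, 20 min at room temperature; compounds 0.7 nM–77 uM. Stopped at pH 10, fluorescence 365/440 nm; AC50 from Hill fits.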
# [19] = biological target: Alpha-galactosidase A (Homo sapiens) (UniProt P06280); assay: Counterscreen for Glucocerebrosidase Inhibitors: qHTS Assay for Human alpha-Galactosidase at pH 4.5 (AID 992)
# How it was run: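 Quantitative HTS: compounds tested from 0.7 nM up to 77 uM against 2 nM enzyme with 80 uM 4-MU alpha-D-galactopyranoside. The 20 min room-temperature reaction is stopped with 1M NaOH/1M glycine, pH 10.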
# [20] = biological target: alpha-glucosidase (Oryza sativa, rice) (UniProt Q653V4); assay: Counterscreen for Glucocerebrosidase Inhibitors: qHTS Assay for Rice alpha-Glucosidase at pH 5.0 (AID 997)
# How it was run: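 Rice alpha-glucosidase (4 nM final) with 400 uM 4-methylumbelliferyl-alpha-D-glucopyranoside in citrate buffer pH 5.0, 20 min at room temperature, stopped at pH 10; fluorescence 365/440 nm, compounds 0.7 nM–77 uM, AC50 from Hill fits.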
# [21] = biological target: Alpha-galactosidase (Coffea arabica) (UniProt Q42656); assay: Counterscreen for Glucocerebrosidase Inhibitors: qHTS Assay for Coffee Bean alpha-Galactosidase at pH 5.9 (AID 998)
# How it was run: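 Green coffee bean enzyme (2 nM) with 4-methylumbelliferyl alpha-D-galactopyranoside (80 uM) in 50 mM citric acid, 0.005% Tween-20, pH 5.9, 20 min at room temperature; compounds 0.7 nM–77 uM. Stopped at pH 10, fluorescence Ex365/Em440; Hill-fit AC50.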
# [22] = qHTS Assay for Identification of Small Molecule Antagonists for NFkB Signaling Pathway (AID 895; active = well fitted inhibition curve with a large enough effect in the signal ratio, with a control signal flat, not every such curve was filed as active; the % refers to the signal ratio)
# How it was run: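 ME-180 NFkB-bla cells (beta-lactamase under NFkB response element), plated overnight, treated with compound then 10 pM TNF alpha (about EC50) for 5 hrs at 37 C. LiveBLAzer FRET read at 460/530 nm emission, 405 nm excitation.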
# [23] = qHTS Assay for Identification of Small Molecule Agonists for Hypoxia Response Element Signaling Pathway (AID 914; active = well fitted activation curve with a large enough effect in the signal ratio, with a control signal flat, not every such curve was filed as active; the % refers to the signal ratio); settings: ME-180 (cervical carcinoma) HRE-bla reporter, beta-lactamase ratio, CoCl2, 17 h; activation: hits give high values
# How it was run: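 Read-out: CCF4 FRET ratio of 460nm to 530nm emission (excitation 405nm) after 2.5 hours at room temperature, taken from HRE-bla ME-180 cells that had been exposed to compound and EC50 CoCl2 for 17 hours.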
# Sequence of Alpha-galactosidase (Coffea arabica) (Q42656 whole entry, looked up): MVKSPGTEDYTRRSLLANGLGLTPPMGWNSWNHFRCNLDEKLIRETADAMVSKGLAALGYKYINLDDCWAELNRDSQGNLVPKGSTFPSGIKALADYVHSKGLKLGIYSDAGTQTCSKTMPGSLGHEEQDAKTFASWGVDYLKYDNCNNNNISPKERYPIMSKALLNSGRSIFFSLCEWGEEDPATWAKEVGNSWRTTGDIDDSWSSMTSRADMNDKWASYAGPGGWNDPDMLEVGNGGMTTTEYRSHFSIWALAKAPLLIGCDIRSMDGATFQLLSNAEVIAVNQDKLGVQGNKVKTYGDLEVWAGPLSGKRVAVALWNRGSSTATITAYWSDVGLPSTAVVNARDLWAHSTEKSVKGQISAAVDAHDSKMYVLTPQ
# Sequence of Cytochrome P450 2C19 (Homo sapiens) (P33261 whole entry, looked up): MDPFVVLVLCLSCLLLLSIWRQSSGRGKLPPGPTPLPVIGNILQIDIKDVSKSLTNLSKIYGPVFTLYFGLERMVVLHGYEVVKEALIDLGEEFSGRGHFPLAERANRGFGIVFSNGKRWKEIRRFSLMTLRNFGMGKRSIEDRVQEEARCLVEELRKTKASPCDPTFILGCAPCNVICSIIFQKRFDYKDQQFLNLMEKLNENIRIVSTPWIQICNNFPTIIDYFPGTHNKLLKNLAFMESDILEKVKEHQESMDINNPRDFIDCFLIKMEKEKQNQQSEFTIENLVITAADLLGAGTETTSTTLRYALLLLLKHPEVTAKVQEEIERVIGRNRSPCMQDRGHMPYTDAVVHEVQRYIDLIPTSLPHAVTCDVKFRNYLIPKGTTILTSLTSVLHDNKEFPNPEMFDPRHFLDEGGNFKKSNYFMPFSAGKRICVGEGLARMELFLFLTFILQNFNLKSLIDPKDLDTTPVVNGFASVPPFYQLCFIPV
# Sequence of Muscarinic acetylcholine receptor M1 (Rattus norvegicus) (P08482 whole entry, looked up): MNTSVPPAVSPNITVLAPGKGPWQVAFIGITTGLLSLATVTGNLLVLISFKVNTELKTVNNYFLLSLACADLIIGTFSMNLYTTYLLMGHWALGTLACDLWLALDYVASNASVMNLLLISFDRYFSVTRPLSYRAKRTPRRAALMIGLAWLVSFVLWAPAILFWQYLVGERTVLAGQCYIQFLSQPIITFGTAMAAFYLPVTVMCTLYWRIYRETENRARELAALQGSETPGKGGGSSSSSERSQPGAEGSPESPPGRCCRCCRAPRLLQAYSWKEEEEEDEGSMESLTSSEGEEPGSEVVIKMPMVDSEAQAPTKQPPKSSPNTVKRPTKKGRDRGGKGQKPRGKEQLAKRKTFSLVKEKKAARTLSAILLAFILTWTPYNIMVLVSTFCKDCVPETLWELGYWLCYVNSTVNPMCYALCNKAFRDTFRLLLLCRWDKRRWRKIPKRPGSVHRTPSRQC
# Sequence of 3',5'-cyclic-AMP phosphodiesterase 4B (Homo sapiens) (Q07343 whole entry, looked up): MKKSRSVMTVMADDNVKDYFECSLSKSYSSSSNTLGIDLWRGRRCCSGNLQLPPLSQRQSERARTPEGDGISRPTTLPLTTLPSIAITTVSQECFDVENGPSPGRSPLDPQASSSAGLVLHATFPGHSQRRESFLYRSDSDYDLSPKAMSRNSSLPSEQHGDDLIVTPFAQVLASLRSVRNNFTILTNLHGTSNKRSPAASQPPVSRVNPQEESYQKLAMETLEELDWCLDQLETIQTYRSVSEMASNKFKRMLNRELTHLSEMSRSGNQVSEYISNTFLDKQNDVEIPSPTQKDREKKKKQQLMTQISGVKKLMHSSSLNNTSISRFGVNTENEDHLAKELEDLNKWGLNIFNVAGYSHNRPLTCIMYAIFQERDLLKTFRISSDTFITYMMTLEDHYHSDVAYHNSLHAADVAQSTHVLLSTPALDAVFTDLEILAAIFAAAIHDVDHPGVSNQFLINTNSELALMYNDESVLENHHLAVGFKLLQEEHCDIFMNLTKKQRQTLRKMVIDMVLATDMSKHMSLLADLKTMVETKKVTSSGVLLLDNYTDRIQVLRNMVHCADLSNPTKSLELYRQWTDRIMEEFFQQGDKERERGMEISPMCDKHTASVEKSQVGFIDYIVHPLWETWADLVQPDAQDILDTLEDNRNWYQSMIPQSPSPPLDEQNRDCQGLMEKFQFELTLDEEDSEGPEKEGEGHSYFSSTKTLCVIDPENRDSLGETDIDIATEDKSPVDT
# Sequence of Cytochrome P450 1A2 (Homo sapiens) (P05177 whole entry, looked up): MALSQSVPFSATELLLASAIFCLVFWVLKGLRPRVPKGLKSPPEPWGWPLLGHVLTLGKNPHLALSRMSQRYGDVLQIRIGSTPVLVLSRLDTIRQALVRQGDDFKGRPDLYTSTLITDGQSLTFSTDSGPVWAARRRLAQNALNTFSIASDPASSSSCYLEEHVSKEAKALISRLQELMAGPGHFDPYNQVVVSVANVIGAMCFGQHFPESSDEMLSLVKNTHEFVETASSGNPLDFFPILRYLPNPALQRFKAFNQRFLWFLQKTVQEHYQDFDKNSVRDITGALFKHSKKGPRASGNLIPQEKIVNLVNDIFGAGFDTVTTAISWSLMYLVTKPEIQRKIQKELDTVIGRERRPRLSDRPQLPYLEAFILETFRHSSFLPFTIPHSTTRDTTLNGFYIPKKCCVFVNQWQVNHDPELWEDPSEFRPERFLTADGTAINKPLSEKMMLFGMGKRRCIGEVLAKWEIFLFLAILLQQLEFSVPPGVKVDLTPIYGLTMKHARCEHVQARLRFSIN
# Sequence of Glucocorticoid receptor (Homo sapiens) (P04150 whole entry, looked up, the tested form may be a part): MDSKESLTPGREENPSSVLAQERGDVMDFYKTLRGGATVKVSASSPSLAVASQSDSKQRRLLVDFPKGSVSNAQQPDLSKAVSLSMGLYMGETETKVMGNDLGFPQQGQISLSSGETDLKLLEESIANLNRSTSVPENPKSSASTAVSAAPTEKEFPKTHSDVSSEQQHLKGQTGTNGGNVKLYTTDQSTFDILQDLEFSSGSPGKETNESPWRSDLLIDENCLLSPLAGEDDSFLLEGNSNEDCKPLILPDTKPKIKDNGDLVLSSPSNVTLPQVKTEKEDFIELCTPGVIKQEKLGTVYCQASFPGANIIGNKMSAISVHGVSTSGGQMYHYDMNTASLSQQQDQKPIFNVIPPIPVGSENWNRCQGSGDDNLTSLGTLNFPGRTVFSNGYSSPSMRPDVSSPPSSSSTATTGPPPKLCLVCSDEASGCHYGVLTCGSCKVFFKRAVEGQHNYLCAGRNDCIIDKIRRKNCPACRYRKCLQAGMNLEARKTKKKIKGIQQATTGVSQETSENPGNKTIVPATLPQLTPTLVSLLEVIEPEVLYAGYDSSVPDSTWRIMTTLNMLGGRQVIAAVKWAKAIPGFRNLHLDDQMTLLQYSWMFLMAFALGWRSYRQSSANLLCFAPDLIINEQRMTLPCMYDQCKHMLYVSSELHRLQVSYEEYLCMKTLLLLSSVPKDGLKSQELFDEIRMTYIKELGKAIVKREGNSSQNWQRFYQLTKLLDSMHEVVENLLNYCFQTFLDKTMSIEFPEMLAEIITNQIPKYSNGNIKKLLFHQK
# Sequence of Cytochrome P450 2C9 (Homo sapiens) (P11712 whole entry, looked up): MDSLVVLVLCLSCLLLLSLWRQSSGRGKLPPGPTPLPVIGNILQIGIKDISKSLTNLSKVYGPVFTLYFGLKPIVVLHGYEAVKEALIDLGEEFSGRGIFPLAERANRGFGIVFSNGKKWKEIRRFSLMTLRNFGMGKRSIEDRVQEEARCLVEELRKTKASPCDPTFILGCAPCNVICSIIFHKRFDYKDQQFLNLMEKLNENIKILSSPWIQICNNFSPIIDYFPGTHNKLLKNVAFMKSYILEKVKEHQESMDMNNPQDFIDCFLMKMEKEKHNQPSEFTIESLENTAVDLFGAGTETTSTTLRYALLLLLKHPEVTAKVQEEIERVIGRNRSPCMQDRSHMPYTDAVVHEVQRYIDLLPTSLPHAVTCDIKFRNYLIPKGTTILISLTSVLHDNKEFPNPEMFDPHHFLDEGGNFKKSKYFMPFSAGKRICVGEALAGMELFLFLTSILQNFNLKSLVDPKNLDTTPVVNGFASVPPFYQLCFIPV
# Sequence of Guanine nucleotide-binding protein G(i) subunit alpha-1 (Homo sapiens) (P63096 whole entry, looked up): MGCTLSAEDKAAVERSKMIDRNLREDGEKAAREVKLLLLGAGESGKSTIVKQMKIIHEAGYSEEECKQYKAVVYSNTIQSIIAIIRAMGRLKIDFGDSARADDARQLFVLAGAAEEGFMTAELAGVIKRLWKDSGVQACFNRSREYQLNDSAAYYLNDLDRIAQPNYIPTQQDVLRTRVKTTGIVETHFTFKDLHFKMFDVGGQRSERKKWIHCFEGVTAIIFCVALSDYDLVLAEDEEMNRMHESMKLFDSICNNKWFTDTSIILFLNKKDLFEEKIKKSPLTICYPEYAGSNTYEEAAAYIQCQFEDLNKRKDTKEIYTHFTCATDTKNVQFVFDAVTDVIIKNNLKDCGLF
# Sequence of Pyruvate kinase PKM (Homo sapiens) (P14618 whole entry, looked up): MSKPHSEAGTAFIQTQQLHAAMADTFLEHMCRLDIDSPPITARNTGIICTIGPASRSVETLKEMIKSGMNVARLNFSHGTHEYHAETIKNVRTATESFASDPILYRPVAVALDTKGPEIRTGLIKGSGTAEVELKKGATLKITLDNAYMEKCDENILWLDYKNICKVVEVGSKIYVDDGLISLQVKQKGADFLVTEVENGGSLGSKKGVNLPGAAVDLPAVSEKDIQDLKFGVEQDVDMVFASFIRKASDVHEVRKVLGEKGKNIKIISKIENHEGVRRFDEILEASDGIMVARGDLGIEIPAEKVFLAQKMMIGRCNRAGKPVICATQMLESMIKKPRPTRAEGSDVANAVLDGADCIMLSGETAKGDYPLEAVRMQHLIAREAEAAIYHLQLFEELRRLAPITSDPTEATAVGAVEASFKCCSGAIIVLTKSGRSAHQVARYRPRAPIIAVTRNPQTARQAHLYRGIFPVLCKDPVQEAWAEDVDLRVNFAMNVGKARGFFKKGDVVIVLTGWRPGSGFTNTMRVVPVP
smiles,measurement,setting,value
CCC(=NCCOc1ccc(Cl)cc1)c1c(O)n(C)c(=O)n(C)c1=O,"activity change, negative = inhibition",[1],-1.65%
same,outcome,[2],inactive
same,Potency,[3],> 20.6 µM
CCC(=NCCN1CCCCC1)c1c(O)n(C)c(=O)n(C)c1=O,"activity change, negative = inhibition",[1],9.93%
same,outcome,[2],inactive
same,Potency,[3],> 20.6 µM
CC1=C2[C@@H]3OC(=O)[C@H](C)[C@H]3CC[C@@]2(C)C=CC1=O,Potency,[4],31.6 µM (active)
same,Potency,[3],> 46 µM
same,Potency,[5],> 46 µM
same,outcome,[6],inactive
same,outcome,[7],inactive
same,Potency,[8],inactive
same,Potency,[9],inactive
same,Potency,[10],inactive
CN1CC=C2C(C#N)=C(N)C(C#N)(C#N)C(c3ccncc3)C2C1 (stereo unspecified),"activity change, negative = inhibition",[1],21.4%
same,outcome,[2],inactive
same,Potency,[3],> 20.6 µM
same,Potency,[11],inactive
O=C1C[C@H]2OCCC=C3CN4CC[C@@]56c7ccccc7N1[C@@H]5[C@H]2[C@H]3C[C@@H]46,Potency,[4],inactive
same,Potency,[3],> 46 µM
same,Potency,[5],> 46 µM
same,outcome,[6],inactive
same,outcome,[7],inactive
same,Potency,[8],inactive
same,Potency,[9],inactive
same,Potency,[10],inactive
CN1[C@@H]2CC[C@H]1CC(O[C@@H](c1ccccc1)c1ccccc1N)C2 (stereo partly specified),"activity change, negative = inhibition",[1],12.1% [at 38 µM]
same,Potency,[3],> 46 µM
same,Potency,[5],> 46 µM
same,outcome,[6],inactive
same,outcome,[7],inactive
same,Potency,[12],inactive
same,Potency,[8],inactive
same,Potency,[13],inactive
same,Potency,[14],0.0141 µM (active)
same,Potency,[15],0.0071 µM (active)
same,Potency,[16],inactive
same,outcome,[17],inactive
same,outcome,[18],inactive
same,outcome,[19],inactive
same,outcome,[20],inactive
same,outcome,[21],inactive
CCCCCCn1c(O)c(C=NC2CCN(Cc3ccccc3)CC2)c(=O)[nH]c1=O,"activity change, negative = inhibition",[1],-7.92%
same,outcome,[2],inactive
same,Potency,[3],> 20.6 µM
CC(=O)N1C[C@@H]2C[C@H](C1)c1cccc(=O)n1C2,Potency,[4],inactive
same,Potency,[3],> 46 µM
same,Potency,[5],> 46 µM
same,outcome,[6],inactive
same,outcome,[7],inactive
same,Potency,[8],inactive
same,Potency,[10],inactive
NC(=O)c1ccc(OC[C@H](O)CN2CC=C(c3ccc(F)cc3)CC2)cc1,"activity change, negative = inhibition",[1],18.4% [at 38 µM]
same,Potency,[3],> 46 µM
same,Potency,[5],> 46 µM
same,outcome,[7],inactive
same,Potency,[12],inactive
same,Potency,[22],inactive
same,activation,[23],-0.382%
same,Potency,[14],6.31 µM (active)
same,Potency,[16],inactive
same,outcome,[17],inactive
same,outcome,[18],inactive
same,outcome,[19],inactive
same,outcome,[20],inactive
same,outcome,[21],inactive
